The values that follow come from the supplement of paper PMC6555819.

In one test the test system is RXRa homodimer (NR concentration 180 nM). Kind of test: PBM binding z-score (relative to random genomic background probes); higher = stronger binding; sequences stand for … in GC…GCGATTGACAGCGTAGAATGAAGG
The essentials:
(§1)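 Scanned fluorescence from custom Agilent 4×180K protein-binding microarrays was regression-normalized. Binding z-scores use random background probes as reference. Ligand-free nuclear receptor dimers were incubated on the arrays for 1 h and detected with antibodies against each partner (one per run).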
TCATATAGGCAAACAGGTGAAAGTCCGTAAGTTA showed a PBM binding z-score of 0.527.
Sequence TCTGCTAGGTCAGTAGGTCAGCTAACGAGCTGCC came in with a PBM binding z-score of 2.36.
Still for that read-out and setting: the value for ATCTCTAGGTAACAAGTTCAGTGAGAGAGAGGAC was 0.903; that for TCGAGTAGGTTTGTCGGGGCATTCAGCCAACATA was -0.149.
On to ATCTCTAGGTAAAAGTTCAGTCAATCCCGAGGAT, for which the PBM binding z-score came to 1.7.
As for TCATATAGGTAAGTGCTAGGTGAAAGTCCGATCT, the PBM binding z-score was 0.629.
ATATGTAGGTTATCGGGTCTTTCAGTTTGCGCAT gave a PBM binding z-score of 1.03.
Still for that read-out and setting: next, GCTAGCAGGCCATTTGGGTCACTGAATGACGGGC: 0.735.
With CAAACTAGGCCACGAAAGGTCAAAGTCGAATGAC, the PBM binding z-score turned out to be 6.58.
With TCTTGAAGATCAATAGAGGTTAAGAAAGTGCGCT, the PBM binding z-score is 1.49.
For AGAAAGAGGTTATACGTAGATCAGGGAAGAAAGT, the PBM binding z-score stood at 2.93.
ATATGTAGGTTAAGGGTAATTCAGGTTGGTTCGC had a PBM binding z-score of 1.64.
Turning to TAGCCTAGGTCATTCAGGGGCCAGTTTAGAAAGC, the PBM binding z-score turned out to be 2.56.
Regarding TCAGACAGGTGGAGGTAACTCAGGTACGCAGTCG, the PBM binding z-score is 0.574.
On the same count and under the same terms, the value for GGAACGAGAGCATTCGAGTTGATAGCATGGCGAT was -0.118.
ACTAGCAGACCAAGGGTCACTCAAGATTAGTCCG showed a PBM binding z-score of 3.57.
TCAGACAGGTGAAGGTACCTCAGGTACGCAGTCG gave a PBM binding z-score of 1.05.
Regarding CGTCAAAGATCAACTAAGGTAACGTAAAGCACGC, the PBM binding z-score stood at 0.921.
In turn, ATCTATAGGTAAGACTCAGTTCAGTGAAGAACGC returned a PBM binding z-score of 0.24.
In the case of GCTGCTAGGTCAACAGATGGTCAGCTAAAGCTCG, the PBM binding z-score came out at 2.42.
Sequence TAGCCCAGGTCATTCAGGGGCCAGTATAGAAAGC yielded a PBM binding z-score of 3.39.
CGACCAAGGTCAAAGGTCAGTGAAGAGATGACGG registered a PBM binding z-score of 10.4.
Sequence CCGACTGGGGCAGAAGGTTACCATAAGCCAGCCC registered a PBM binding z-score of 1.04.
The same measure, in the same setting: the value for ATCGAAAGGTCGAAGGTTAGTATACCCACCCGAA was 5.38; that for TCGCGGAGGACACGAAGGTCAGAGCTTTCCAGAG was 1.64.
Same read-out and setting: the value for CGAACTGGGTCATTGACAGGACAGTGAATAGTAA was 2.88; that for CCGACTGGGGCAATGGTTACCATACTCAGTACGA was 0.082; that for TCTTGTAGATCAAAGGTAAAGAAAGCCGAAGCCT was 0.881.
Turning to TAGCCTAGGTCATTCCGGGGCCAGTATAGAAAGC, the PBM binding z-score was found to be 2.66.
For the sequence TCATATAGGTAAATGCTAGTTGAAAGTCCGATCT, the PBM binding z-score worked out at 0.682.
Regarding GCTTACGGGTCAAAGATTATAGCATGAATAGAAT, the PBM binding z-score came out at 5.43.
With CCTAGTAGGTCAGGAGGTCACACACCGGATATGA, the PBM binding z-score amounted to 7.18.
In the case of TCATAGAGGTAAAGGTGAAAGTCGAACGATATGA, the PBM binding z-score was found to be 2.39.
ATCTCTAGGTAAAGTACAGTGAAAGATCGATAGA registered a PBM binding z-score of 0.366.
With GGAACGAGGGCATTCGAGTTGGTAGCATGGCGAT, the PBM binding z-score was found to be 0.508.
CTTCCAAGGTCAAGGTCAGTGAAAGAGACTCGAA had a PBM binding z-score of 6.55.
On to GGAACGACGGCAAGTTGATAGCAGAGTTTGATGG, for which the PBM binding z-score was -0.0735.
CTCGAAAGGTCGGTAGAGGTGAGTATACGGATAA showed a PBM binding z-score of 2.49.
Turning to ACTAGAAGGCCAAGTTTGGGTCACTCAAACAAAG, the PBM binding z-score is 1.29.
Same read-out and setting: next, TGTCAAACTTCAAAGGTAACGTAAGTATCCACAC: 0.655.

A further test relates to THRa:RXRa (NR concentration 90 nM, RXRa partner concentration 90 nM). Described as above. Summed up:
as §1
For the sequence TCATATAGGCAAACAGGTGAAAGTCCGTAAGTTA, the PBM binding z-score was 0.197.
On the same count and under the same terms, the value for TCTGCTAGGTCAGTAGGTCAGCTAACGAGCTGCC was 1.93.
Same read-out and setting: the value for ATCTCTAGGTAACAAGTTCAGTGAGAGAGAGGAC was 1.49.
Sequence TCGAGTAGGTTTGTCGGGGCATTCAGCCAACATA registered a PBM binding z-score of 0.462.
In the case of ATCTCTAGGTAAAAGTTCAGTCAATCCCGAGGAT, the PBM binding z-score was found to be 1.53.
The sequence TCATATAGGTAAGTGCTAGGTGAAAGTCCGATCT displayed a PBM binding z-score of 0.873.
Take ATATGTAGGTTATCGGGTCTTTCAGTTTGCGCAT: the PBM binding z-score worked out at 1.08.
Regarding GCTAGCAGGCCATTTGGGTCACTGAATGACGGGC, the PBM binding z-score turned out to be 1.95.
On to CAAACTAGGCCACGAAAGGTCAAAGTCGAATGAC, for which the PBM binding z-score amounted to 4.26.
Still for that read-out and setting: next, TCTTGAAGATCAATAGAGGTTAAGAAAGTGCGCT: 2.53; AGAAAGAGGTTATACGTAGATCAGGGAAGAAAGT: 1.52; ATATGTAGGTTAAGGGTAATTCAGGTTGGTTCGC: 2.43.
Same read-out and setting: the value for TAGCCTAGGTCATTCAGGGGCCAGTTTAGAAAGC was 3.67.
Take TCAGACAGGTGGAGGTAACTCAGGTACGCAGTCG: the PBM binding z-score amounted to 1.48.
GGAACGAGAGCATTCGAGTTGATAGCATGGCGAT had a PBM binding z-score of 1.04.
Regarding ACTAGCAGACCAAGGGTCACTCAAGATTAGTCCG, the PBM binding z-score was determined as 2.42.
On to TCAGACAGGTGAAGGTACCTCAGGTACGCAGTCG, for which the PBM binding z-score stood at 0.941.
Consider CGTCAAAGATCAACTAAGGTAACGTAAAGCACGC, for which the PBM binding z-score amounted to 4.69.
For ATCTATAGGTAAGACTCAGTTCAGTGAAGAACGC, the PBM binding z-score was found to be 0.633.
On to GCTGCTAGGTCAACAGATGGTCAGCTAAAGCTCG, for which the PBM binding z-score was determined as 2.56.
On to TAGCCCAGGTCATTCAGGGGCCAGTATAGAAAGC, for which the PBM binding z-score was 3.71.
CGACCAAGGTCAAAGGTCAGTGAAGAGATGACGG returned a PBM binding z-score of 4.71.
For CCGACTGGGGCAGAAGGTTACCATAAGCCAGCCC, the PBM binding z-score is 0.31.
Still for that read-out and setting: the value for ATCGAAAGGTCGAAGGTTAGTATACCCACCCGAA was 2.19; that for TCGCGGAGGACACGAAGGTCAGAGCTTTCCAGAG was 2.62.
In turn, CGAACTGGGTCATTGACAGGACAGTGAATAGTAA came in with a PBM binding z-score of 2.41.
CCGACTGGGGCAATGGTTACCATACTCAGTACGA: the PBM binding z-score is -0.548.
TCTTGTAGATCAAAGGTAAAGAAAGCCGAAGCCT: the PBM binding z-score was found to be 0.386.
Consider TAGCCTAGGTCATTCCGGGGCCAGTATAGAAAGC, for which the PBM binding z-score stood at 3.63.
Take TCATATAGGTAAATGCTAGTTGAAAGTCCGATCT: the PBM binding z-score was 0.27.
For the sequence GCTTACGGGTCAAAGATTATAGCATGAATAGAAT, the PBM binding z-score came out at 2.21.
As to CCTAGTAGGTCAGGAGGTCACACACCGGATATGA, the PBM binding z-score stood at 3.91.
TCATAGAGGTAAAGGTGAAAGTCGAACGATATGA came in with a PBM binding z-score of 1.67.
Sequence ATCTCTAGGTAAAGTACAGTGAAAGATCGATAGA returned a PBM binding z-score of 0.609.
In the case of GGAACGAGGGCATTCGAGTTGGTAGCATGGCGAT, the PBM binding z-score worked out at 1.87.
CTTCCAAGGTCAAGGTCAGTGAAAGAGACTCGAA returned a PBM binding z-score of 4.54.
For GGAACGACGGCAAGTTGATAGCAGAGTTTGATGG, the PBM binding z-score was -0.769.
Same read-out and setting: next, CTCGAAAGGTCGGTAGAGGTGAGTATACGGATAA: 4.38; ACTAGAAGGCCAAGTTTGGGTCACTCAAACAAAG: 3.
On the same count and under the same terms, the value for TGTCAAACTTCAAAGGTAACGTAAGTATCCACAC was 1.1.
